Screening results deposited in PubChem by several laboratories.
CRFBP-R2 agonist = CRF-BP/CRF-R2 complex agonism; HEK293 CRF-R2/CRF-BP, calcium dye fluorescence (FLIPR); percent of saturating CRF peptide response; activation, % at 13.2 µM; actives 0.46% (n = 350,000); AID 588473;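 active = activation of at least 50%, plus an integration ratio under a set limit after plate pattern correction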;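 also: plate controls were neutral control wells without compound for no effect and CRF at EC100 for full effect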
MEKK2mut PB1 HTS = signal of MEK5 binding to mutant human MEKK2 PB1 domain; AID 1530; bead flow cytometry, Alexa488-MEK5 binding to MEKK2 mutant; actives 0.35% (n = 290,000); percent response, % at 10 µM; in the data active = percent response above about 24%, passing the limit was not always enough
ABCB6 inh 2 = blocks the human ABCB6 transporter; fluorescence ratio to DMSO, % at 10 µM; AID 602162; actives 0.19% (n = 360,000); K562-ABCB6 porphyrin accumulation, flow cytometry, 1 h; active compounds read low;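 active = fluorescence ratio to DMSO below 75%, the collection mean minus 3 SD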;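 also: signal is porphyrin accumulated inside mitochondria; 100% equals median channel fluorescence of DMSO control wells; lower ratio means ABCB6 inhibition with less porphyrin fluorescence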
CRFR2-BP antag = antagonists of CRF-binding protein/CRF-R2 receptor complex | HEK293 CRF-R2/CRF-BP, CRF-induced calcium fluorescence | inhibition, % at 11.8 µM | actives 0.59% (n = 350,000) | AID 588475;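 active = inhibition of the ligand-induced calcium signal above about 50% at the single tested concentration, limit read from the data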
MEKK2wt PB1 HTS = raises or lowers MEK5 binding to wildtype human MEKK2 PB1 domain; bead flow cytometry, Alexa488-MEK5 binding to MEKK2 WT; actives lie on both sides; binding response (% of control), % at 10 µM; actives 1.1% (n = 290,000); AID 1531; in the data active = binding response below about 67% or above about 130%
MEKK3 PB1 HTS = raises or lowers MEK5 binding to the human MEKK3 PB1 domain; Q99759; bead-based flow cytometry, Alexa488-MEK5 binding to MEKK3; actives lie on both sides; 0 = blocked by unlabeled MEK5, 100 = vehicle; binding response (% of control), % at 10 µM; actives 1.4% (n = 290,000);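 active = binding response more than 3 SD above or below the average of its plate-row segment, actives on both sides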;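 also: Alexa488 bead fluorescence after subtracting the streptavidin-only scavenger bead signal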
Target sequence (Q99759 whole entry, looked up, the tested form may be a part): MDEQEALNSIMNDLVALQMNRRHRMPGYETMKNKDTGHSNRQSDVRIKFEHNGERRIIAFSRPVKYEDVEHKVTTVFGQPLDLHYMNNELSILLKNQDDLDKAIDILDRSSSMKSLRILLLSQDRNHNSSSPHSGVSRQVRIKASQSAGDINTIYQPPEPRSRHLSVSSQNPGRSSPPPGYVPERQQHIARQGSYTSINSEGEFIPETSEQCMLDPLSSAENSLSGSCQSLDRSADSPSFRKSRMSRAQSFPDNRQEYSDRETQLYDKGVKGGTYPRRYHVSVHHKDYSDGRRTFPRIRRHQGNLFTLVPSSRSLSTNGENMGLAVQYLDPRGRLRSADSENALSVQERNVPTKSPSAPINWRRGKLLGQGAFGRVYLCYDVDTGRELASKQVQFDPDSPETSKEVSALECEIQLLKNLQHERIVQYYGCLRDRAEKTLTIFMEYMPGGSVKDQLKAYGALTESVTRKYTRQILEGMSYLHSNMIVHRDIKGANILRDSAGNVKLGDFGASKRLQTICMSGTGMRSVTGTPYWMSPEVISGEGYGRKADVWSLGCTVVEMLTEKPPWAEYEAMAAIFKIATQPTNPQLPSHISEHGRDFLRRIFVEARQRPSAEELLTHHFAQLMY
* hit, by the source's call; · = no result given; [ ] = remark or other dose. Compounds with a hit are over-represented: about 2.9% of the library has one in this group of screens.

SMILES	CRFBP-R2 agonist	MEKK2mut PB1 HTS	ABCB6 inh 2	CRFR2-BP antag	MEKK2wt PB1 HTS	MEKK3 PB1 HTS
COC(=O)Nc1nncs1	-2	0	101	0	97	96
O=c1oc2cc(O)ccc2cc1-c1nc2c(s1)CCc1ccccc1-2	279*	-7	499	-232	82	91
CCN1C(=O)N[C@@H](c2cccc(F)c2)C(C(=O)OC)=C1C	-2	-5	103	7	95	98
CN(C)CCCN(C(=O)c1ccc(S(=O)(=O)N2CCc3ccccc32)cc1)c1nc2c(Cl)cccc2s1	1	58*	95	-11	257*	109
O=C(NCCSc1ccccn1)c1ccc(Cl)cc1	2	0	96	-10	91	98
CCOc1ccccc1NC(=O)CCc1nnc2ccc(N3CCC(C)CC3)nn12	0	-4	95	69*	95	100
Cc1ccc2occ(/C=C/C(=O)O)c(=O)c2c1	-3	9	102	7	99	95
O=C(Nc1cccc(S(=O)(=O)N2CCCCC2)c1)c1ccccc1NS(=O)(=O)c1ccc(F)cc1	64*	8	89	85*	116	104
CN(Cc1ccccc1)S(=O)(=O)c1ccc(N2CCCC2=O)cc1	1	·	95	-6	·	·
COC(=O)C(NC(=O)C(C)Oc1ccccc1)C(C)C (stereo not drawn)	0	3	99	17	102	106
N#CC1=C(N)Oc2cc(O)ccc2C1c1ccncc1 (stereo not drawn)	1	8	85	10	108	107
Cc1ccc(Nc2nc(N3CCOCC3)nc(N3CCOCC3)n2)cc1	-1	0	86	10	103	100
COCCNC(=O)C(c1ccc(C)cc1)N(Cc1ccco1)C(=O)CCC(=O)Nc1ccccn1 (stereo not drawn)	2	7	99	12	99	101
COc1ccc(Nc2sc(C(=O)c3ccc(Cl)cc3)c(N)c2C(=O)Nc2ccccc2OC)cc1	31	-8	98	-50	67	69
COCc1cc(CN(C)C(=O)c2oc3c(F)cccc3c2C)[nH]n1	0	4	95	-13	103	100
Cc1c(C(=O)NCC2CCCO2)sc2nc(-c3ccc(F)cc3)cn12 (stereo not drawn)	-5	-3	98	56*	96	95
C=CCn1c(COc2ccc(F)cc2)nnc1SCC(=O)NC1CCCC1	0	·	98	-11	·	·
CC1CC(C)CN(C(=O)c2cccc(S(=O)(=O)NCc3ccccc3)c2)C1 (stereo not drawn)	0	·	96	-39	·	·
O=C(Cc1ccccc1Cl)Nc1cccc(S(=O)(=O)N2CCCCCC2)c1	2	·	91	4	·	·
COc1ccc(C)cc1NC(=O)NNS(=O)(=O)c1ccc(NC(C)=O)cc1	0	-8	96	0	47*[inhibitor]	39*[inhibitor]
N/C(=N\OC(=O)COc1ccc(Br)cc1)c1ccncc1	-5	-1	98	59*	105	103
CCCOc1cc(N(CC)CC)ccc1/C=C(/C#N)c1nc2ccc(C)cc2[nH]1	107*	87*	836	-137	57*	111
CNc1nc(N)c(C(=O)C23CC4CC(CC(C4)C2)C3)s1	3	-5	96	-116	90	100
CC1(c2ccc(OC(F)F)cc2)NC(=O)N(CC(=O)c2ccc3c(c2)OCO3)C1=O (stereo not drawn)	86*	·	102	-31	·	·
CCN(CC)c1ccc2cc(C(C)=O)c(=O)oc2c1	361*	4	98	-169	104	104
CN(Cc1ccccc1)C(=O)c1[nH]c(C(F)(F)F)nc1-c1ccccc1	·	·	104	·	·	·
COc1ccccc1OCc1nc(-c2cccc([N+](=O)[O-])c2)no1	-2	0	106	12	103	99
